# Assay results as given in PubChem BioAssay (EPA / NIEHS).
# Calls of active or inactive are those of the source. How the source made its calls: active means hit-call score of the fitted dose curve at least 0.9, where 1 is the maximum; inactive means score below 0.9.
# Legend:
# [1] = ATG_GLI_CIS: Attagene CIS-FACTORIAL HepG2 Assay for human Zinc Finger Protein GLI1 (AID 2282945); settings: HepG2, Attagene cis-factorial reporter mRNA, GLI element; actives raise or lower the signal
# Outline: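 HepG2 cells transiently transfected with cis-promoter multiplexed reporter units report endogenous transcription factor activity. After 24 h chemical exposure, reporter mRNA was quantified by RT-PCR, 6-FAM labelling, HpaI digestion and capillary electrophoresis, with bidirectional fitting against DMSO.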
# [2] = target: Bile acid receptor (Homo sapiens) (UniProt Q96RI1); assay: ATG_IR1_CIS: Attagene CIS-FACTORIAL HepG2 Assay for human Nuclear Receptor Subfamily 1 Group H Member 4 (NR1H4), IR1 submotif (AID 2282946); settings: IR1 reporter transcription, actives raise or lower the signal
# Bile acid receptor (Homo sapiens), sequence (Q96RI1 whole entry, looked up): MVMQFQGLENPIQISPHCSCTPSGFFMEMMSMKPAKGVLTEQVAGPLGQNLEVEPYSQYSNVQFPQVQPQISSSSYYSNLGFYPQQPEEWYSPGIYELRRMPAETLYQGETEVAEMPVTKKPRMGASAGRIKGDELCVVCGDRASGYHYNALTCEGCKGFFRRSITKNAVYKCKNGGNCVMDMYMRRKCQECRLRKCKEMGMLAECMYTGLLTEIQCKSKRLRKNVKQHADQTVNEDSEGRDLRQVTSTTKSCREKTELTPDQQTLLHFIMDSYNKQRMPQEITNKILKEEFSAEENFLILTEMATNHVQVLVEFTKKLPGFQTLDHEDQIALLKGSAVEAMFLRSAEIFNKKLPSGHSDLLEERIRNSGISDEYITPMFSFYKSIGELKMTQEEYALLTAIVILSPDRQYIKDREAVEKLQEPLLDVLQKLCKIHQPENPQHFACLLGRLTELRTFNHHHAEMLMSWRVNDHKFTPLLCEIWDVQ
# Outline: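 Transient MRTU transfection, HepG2; 24 h dosing; RNA → RT-PCR → 6-FAM primer extension → HpaI digest → capillary electrophoresis fluorescence. Gain/loss of signal fitted relative to DMSO.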
# [3] = ATG_GRE_CIS: Attagene CIS-FACTORIAL HepG2 Assay for human Glucocorticoid Response Elements (GRE) (AID 2282947); settings: HepG2 GRE cis-reporter, Attagene multiplex mRNA; actives raise or lower the signal
# Outline: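 HepG2 cells transiently transfected with multiple cis-promoter reporter units measure endogenous TF activity; 24 h compound exposure. Reporter mRNA quantified by RT-PCR, FAM labelling, HpaI digestion and capillary electrophoresis; bidirectional fit vs DMSO baseline.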
# [4] = ATG_ISRE_CIS: Attagene CIS-FACTORIAL HepG2 Assay for human Interferon Regulatory Factor 1 (IRF1) binding to an Interferon-Stimulated Response Element (ISRE) (AID 2282948); settings: HepG2 ISRE cis-reporter (Attagene), mRNA transcription readout; actives raise or lower the signal
# Outline: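 Transfected HepG2 (multiple reporter transcription units, cis elements) dosed 24 h. RNA → oligo(dT) RT → PCR → 6-FAM primer extension → HpaI → CE. DMSO = negative control/baseline.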
# [5] = ATG_M_32_CIS: Attagene CIS-FACTORIAL HepG2 Assay for M32 Transcription Factor (Internal Marker) (AID 2282949); settings: HepG2 Attagene cis-factorial M32 reporter, mRNA; actives raise or lower the signal;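 further: background control marker of the multiplexed CIS panel rather than a real target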
# Outline: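 Following 24 h chemical exposure of HepG2 cells transiently expressing cis-promoter reporter constructs, reporter transcript levels were determined by RT-PCR with fluorescent labelling and capillary electrophoresis, then fitted bidirectionally against DMSO.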
# [6] = ATG_M_06_CIS: Attagene CIS-FACTORIAL HepG2 Assay for M06 Transcription Factor (Internal Marker) (AID 2282950); settings: HepG2 Attagene CIS-FACTORIAL M06 internal marker reporter; actives raise or lower the signal
# Outline: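 Measured 24 h post-dosing in transiently transfected HepG2 cells, this internal-marker endpoint reports reporter mRNA via RT-PCR with fluorescent primer extension and capillary electrophoresis. DMSO served as negative control and baseline for bidirectional fitting.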
# [7] = target: Hypoxia-inducible factor 1-alpha (Homo sapiens) (UniProt Q16665); assay: ATG_HIF1a_CIS: Attagene CIS-FACTORIAL HepG2 Assay for human Hypoxia Inducible Factor 1 (HIF1A) (AID 2282951); settings: HepG2 Attagene cis-factorial HIF1a reporter transcription; actives raise or lower the signal
# Hypoxia-inducible factor 1-alpha (Homo sapiens), sequence (Q16665 whole entry, looked up): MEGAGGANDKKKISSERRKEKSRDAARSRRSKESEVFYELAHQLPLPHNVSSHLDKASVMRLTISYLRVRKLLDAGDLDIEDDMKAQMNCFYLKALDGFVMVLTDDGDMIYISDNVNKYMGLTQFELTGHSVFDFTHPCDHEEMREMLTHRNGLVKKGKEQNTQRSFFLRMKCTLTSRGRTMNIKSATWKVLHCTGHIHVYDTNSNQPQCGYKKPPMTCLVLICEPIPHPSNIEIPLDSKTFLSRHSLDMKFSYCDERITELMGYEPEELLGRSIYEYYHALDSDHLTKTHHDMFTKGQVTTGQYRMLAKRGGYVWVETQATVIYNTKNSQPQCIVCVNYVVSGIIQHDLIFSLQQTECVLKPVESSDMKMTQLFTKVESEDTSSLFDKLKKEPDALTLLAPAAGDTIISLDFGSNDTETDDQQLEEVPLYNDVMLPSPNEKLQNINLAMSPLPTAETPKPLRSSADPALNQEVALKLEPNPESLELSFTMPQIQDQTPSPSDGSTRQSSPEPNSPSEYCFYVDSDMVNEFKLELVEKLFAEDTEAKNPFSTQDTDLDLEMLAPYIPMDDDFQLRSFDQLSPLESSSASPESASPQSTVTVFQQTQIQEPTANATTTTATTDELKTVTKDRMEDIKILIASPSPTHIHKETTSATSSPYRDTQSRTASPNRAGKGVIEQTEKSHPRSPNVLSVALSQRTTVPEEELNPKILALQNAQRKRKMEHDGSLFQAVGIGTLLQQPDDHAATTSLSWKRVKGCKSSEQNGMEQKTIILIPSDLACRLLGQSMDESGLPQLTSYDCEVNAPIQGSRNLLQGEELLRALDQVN
# Outline: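 RT-PCR/capillary electrophoresis fluorescence readout of reporter transcripts from endogenous-TF-driven cis elements in transfected HepG2 cells, 24 h exposure; activity fitted in both directions against DMSO controls.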
# [8] = target: Hepatocyte nuclear factor 6 (Homo sapiens) (UniProt Q9UBC0); assay: ATG_HNF6_CIS: Attagene CIS-FACTORIAL HepG2 Assay for human Hepatocyte Nuclear Factor 6 (HNF6) (AID 2282952); settings: HepG2 Attagene cis-factorial HNF6 reporter transcription; actives raise or lower the signal
# Hepatocyte nuclear factor 6 (Homo sapiens), sequence (Q9UBC0 whole entry, looked up): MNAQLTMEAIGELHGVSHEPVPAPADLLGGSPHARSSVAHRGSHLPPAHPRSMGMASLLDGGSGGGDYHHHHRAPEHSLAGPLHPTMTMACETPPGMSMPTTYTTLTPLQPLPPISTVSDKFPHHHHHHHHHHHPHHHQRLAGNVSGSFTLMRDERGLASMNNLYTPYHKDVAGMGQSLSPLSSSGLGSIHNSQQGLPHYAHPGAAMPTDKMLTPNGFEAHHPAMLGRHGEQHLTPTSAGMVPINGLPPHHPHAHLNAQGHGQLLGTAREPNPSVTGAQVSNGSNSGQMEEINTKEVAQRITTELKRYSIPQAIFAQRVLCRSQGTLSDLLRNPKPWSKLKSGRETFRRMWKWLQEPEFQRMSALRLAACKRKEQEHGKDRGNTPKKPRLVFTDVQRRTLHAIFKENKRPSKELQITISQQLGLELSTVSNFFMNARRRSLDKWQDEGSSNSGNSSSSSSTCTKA
# Outline: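 Multiplexed mRNA reporter assay in transfected HepG2; 24 h dosing; RT-PCR plus capillary electrophoresis fluorescence; DMSO-referenced bidirectional curve fitting.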
# [9] = target: Heat shock factor protein 1 (Homo sapiens) (UniProt Q00613); assay: ATG_HSE_CIS: Attagene CIS-FACTORIAL HepG2 Assay for human Heat Shock Transcription Factor 1 (HSE) (AID 2282953); settings: HepG2 HSE cis-reporter, Attagene RNA transcription; actives raise or lower the signal
# Heat shock factor protein 1 (Homo sapiens), sequence (Q00613 whole entry, looked up): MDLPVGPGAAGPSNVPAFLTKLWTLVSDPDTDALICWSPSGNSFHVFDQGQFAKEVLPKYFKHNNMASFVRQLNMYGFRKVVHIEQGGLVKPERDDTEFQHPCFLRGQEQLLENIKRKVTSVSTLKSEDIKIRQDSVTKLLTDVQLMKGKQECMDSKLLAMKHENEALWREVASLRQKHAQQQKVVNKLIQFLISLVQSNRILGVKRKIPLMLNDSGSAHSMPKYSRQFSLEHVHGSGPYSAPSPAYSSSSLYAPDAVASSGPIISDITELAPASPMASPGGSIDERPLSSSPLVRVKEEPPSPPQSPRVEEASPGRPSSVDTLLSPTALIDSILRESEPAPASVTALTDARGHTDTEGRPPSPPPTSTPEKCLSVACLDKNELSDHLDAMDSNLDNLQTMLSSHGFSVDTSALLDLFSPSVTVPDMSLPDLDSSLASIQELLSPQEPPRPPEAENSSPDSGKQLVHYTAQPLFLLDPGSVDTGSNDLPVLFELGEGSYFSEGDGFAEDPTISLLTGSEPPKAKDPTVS
# Outline: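 Reporter mRNA induction in HepG2 is measured 24 h after dosing, using transiently transfected multiplexed cis-regulated reporter units. Signal comes from capillary electrophoresis of labelled RT-PCR products, with DMSO as negative control.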
# [10] = ATG_MRE_CIS: Attagene CIS-FACTORIAL HepG2 Assay for human Metal Responsive Element (MRE) (AID 2282954); settings: HepG2 MRE cis-reporter transcription, Attagene multiplex; actives raise or lower the signal
# Outline: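 HepG2 cells transiently transfected with multiple cis-element reporter units measure endogenous MTF1-driven transcription. After 24 h compound exposure, reporter mRNA is quantified by RT-PCR with 6-FAM labelling, HpaI digestion and capillary electrophoresis; bidirectional fits versus DMSO.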
# [11] = ATG_PBREM_CIS: Attagene CIS-FACTORIAL HepG2 Assay for human Phenobarbital-responsive Enhancer Module (PBREM) (AID 2282955); settings: HepG2 PBREM cis-reporter, Attagene multiplexed transcription; actives raise or lower the signal
# Outline: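 Reporter mRNA read by RT-PCR, 6-FAM primer extension, HpaI digestion and capillary electrophoresis. Transfected HepG2 cells, 24 h compound exposure. Gain or loss of signal fitted bidirectionally relative to DMSO baseline.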
# [12] = ATG_PXRE_CIS: Attagene CIS-FACTORIAL HepG2 Assay for human Pregnane X Receptor Element (PXRE) (AID 2282957); settings: HepG2 Attagene CIS-FACTORIAL PXRE reporter, mRNA; actives raise or lower the signal
# Outline: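 Cells: HepG2, transiently transfected reporter units under cis promoter control. Exposure: 24 h. Detection: reporter mRNA via RT-PCR/CE fluorescence; bidirectional fitting, DMSO-referenced.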
# [13] = ATG_PPRE_CIS: Attagene CIS-FACTORIAL HepG2 Assay for human Peroxisome Proliferator-activated Response Element (PPRE) (AID 2282958); settings: HepG2 PPRE cis-element reporter, Attagene transcription factor profiling; actives raise or lower the signal
# Outline: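 Read-out: fluorescent reporter mRNA fragments resolved by capillary electrophoresis after RT-PCR. HepG2 cells carried transiently transfected PPRE-driven cis reporter constructs and were dosed for 24 h; gain or loss of signal fitted relative to DMSO.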
# [14] = ATG_RORE_CIS: Attagene CIS-FACTORIAL HepG2 Assay for human RAR-related Orphan Receptor Element (RORE) (AID 2282959); settings: HepG2 Attagene cis-factorial RORE reporter, mRNA; actives raise or lower the signal
# Outline: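 Readout: fluorescent reporter mRNA by RT-PCR plus capillary electrophoresis, 24 h after dosing transfected HepG2 cells. Endogenous transcription factor activity on a cis promoter element is measured. Gain or loss of signal fitted against DMSO.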
# [15] = ATG_Sox_CIS: Attagene CIS-FACTORIAL HepG2 Assay for human SRY-box transcription factor (SOX) (AID 2282960); settings: HepG2 Attagene cis-factorial SOX reporter, mRNA; actives raise or lower the signal
# Outline: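 Read-out: fluorescent RT-PCR products of SOX1-linked reporter transcripts resolved by capillary electrophoresis, fitted bidirectionally against DMSO. Transiently transfected HepG2 cells, 24 h after chemical exposure, endogenous transcription factor activity.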
# [16] = target: Transcription factor Sp1 (Homo sapiens) (UniProt P08047); assay: ATG_Sp1_CIS: Attagene CIS-FACTORIAL HepG2 Assay for human Specificity Protein 1 (Sp1) (AID 2282961); settings: HepG2 Sp1 cis-reporter transcription, actives raise or lower the signal
# Transcription factor Sp1 (Homo sapiens), sequence (P08047 whole entry, looked up): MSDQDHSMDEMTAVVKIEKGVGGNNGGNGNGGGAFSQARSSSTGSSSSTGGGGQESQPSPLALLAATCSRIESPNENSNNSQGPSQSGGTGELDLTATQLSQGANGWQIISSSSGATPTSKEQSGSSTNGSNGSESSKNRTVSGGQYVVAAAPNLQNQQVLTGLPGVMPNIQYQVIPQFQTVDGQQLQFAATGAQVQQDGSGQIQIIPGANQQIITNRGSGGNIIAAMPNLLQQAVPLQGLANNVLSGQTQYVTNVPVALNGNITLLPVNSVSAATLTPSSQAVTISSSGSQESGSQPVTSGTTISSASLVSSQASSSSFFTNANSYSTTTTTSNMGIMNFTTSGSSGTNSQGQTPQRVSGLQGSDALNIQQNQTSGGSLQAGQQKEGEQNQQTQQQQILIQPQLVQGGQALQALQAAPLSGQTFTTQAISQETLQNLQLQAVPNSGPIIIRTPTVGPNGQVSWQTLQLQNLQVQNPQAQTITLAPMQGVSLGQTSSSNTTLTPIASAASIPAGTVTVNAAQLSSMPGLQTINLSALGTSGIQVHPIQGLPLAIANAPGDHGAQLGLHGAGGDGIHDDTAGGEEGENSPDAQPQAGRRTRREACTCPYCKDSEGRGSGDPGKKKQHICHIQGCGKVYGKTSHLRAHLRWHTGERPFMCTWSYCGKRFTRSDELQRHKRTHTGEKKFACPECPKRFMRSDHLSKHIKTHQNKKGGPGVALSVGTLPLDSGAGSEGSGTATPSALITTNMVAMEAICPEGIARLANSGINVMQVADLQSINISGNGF
# Outline: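 Read-out: fluorescence of 6-FAM-labeled, HpaI-digested RT-PCR products separated by capillary electrophoresis. HepG2 cells carried transfected cis-element reporter units and were exposed to chemicals for 24 h; gain or loss of signal fitted relative to DMSO.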
# [17] = ATG_SREBP_CIS: Attagene CIS-FACTORIAL HepG2 Assay for human Sterol Regulatory Element Binding (SREBP) (AID 2282962); settings: HepG2 Attagene cis-factorial SREBP reporter, mRNA; actives raise or lower the signal
# Outline: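 Transfected HepG2 (cis-regulated reporter library, endogenous TFs) → compound 24 h → total RNA → oligo(dT) RT → reporter-specific PCR → FAM primer extension, HpaI cut → CE fluorescence. Fit bidirectional vs DMSO.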
# [18] = target: Signal transducer and activator of transcription 3 (Homo sapiens) (UniProt P40763); assay: ATG_STAT3_CIS: Attagene CIS-FACTORIAL HepG2 Assay for human Signal Transducer and Activator of Transcription 3 (STAT3) (AID 2282963); settings: HepG2, Attagene cis-factorial STAT3 reporter transcription; actives raise or lower the signal
# Signal transducer and activator of transcription 3 (Homo sapiens), sequence (P40763 whole entry, looked up): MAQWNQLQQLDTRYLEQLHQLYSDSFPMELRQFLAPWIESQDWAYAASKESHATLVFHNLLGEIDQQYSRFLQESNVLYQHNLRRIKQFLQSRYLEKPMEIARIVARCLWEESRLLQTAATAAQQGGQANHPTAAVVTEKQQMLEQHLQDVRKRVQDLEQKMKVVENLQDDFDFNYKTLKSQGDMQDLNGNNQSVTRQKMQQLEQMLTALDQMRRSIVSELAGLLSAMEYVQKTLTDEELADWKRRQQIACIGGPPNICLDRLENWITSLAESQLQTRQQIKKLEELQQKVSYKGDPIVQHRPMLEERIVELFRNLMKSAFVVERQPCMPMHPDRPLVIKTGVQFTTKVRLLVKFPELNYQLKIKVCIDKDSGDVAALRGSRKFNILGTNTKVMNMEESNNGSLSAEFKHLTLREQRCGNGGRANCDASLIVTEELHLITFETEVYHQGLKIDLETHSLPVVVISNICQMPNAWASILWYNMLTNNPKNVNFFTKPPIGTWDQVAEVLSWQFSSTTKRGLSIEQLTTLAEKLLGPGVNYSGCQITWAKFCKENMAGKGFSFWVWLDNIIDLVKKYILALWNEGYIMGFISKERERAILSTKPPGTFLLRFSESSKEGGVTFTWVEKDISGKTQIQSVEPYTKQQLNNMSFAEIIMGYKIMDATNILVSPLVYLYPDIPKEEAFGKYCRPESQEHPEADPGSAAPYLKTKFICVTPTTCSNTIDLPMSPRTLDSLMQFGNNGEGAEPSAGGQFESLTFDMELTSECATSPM
# Outline: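 HepG2 cells transiently transfected with cis-element-driven multiple reporter transcription units; after 24 h chemical exposure, reporter mRNA measured by RT-PCR, 6-FAM primer-extension labelling, HpaI digestion and capillary electrophoresis. Bidirectional fitting versus DMSO baseline.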
# [19] = target: Paired box protein Pax-6 (Homo sapiens) (UniProt P26367); assay: ATG_Pax6_CIS: Attagene CIS-FACTORIAL HepG2 Assay for human Paired Box 6 (PAX6) (AID 2282956); settings: HepG2 CIS-FACTORIAL PAX6 reporter transcription, RNA readout; actives raise or lower the signal
# Paired box protein Pax-6 (Homo sapiens), sequence (P26367 whole entry, looked up): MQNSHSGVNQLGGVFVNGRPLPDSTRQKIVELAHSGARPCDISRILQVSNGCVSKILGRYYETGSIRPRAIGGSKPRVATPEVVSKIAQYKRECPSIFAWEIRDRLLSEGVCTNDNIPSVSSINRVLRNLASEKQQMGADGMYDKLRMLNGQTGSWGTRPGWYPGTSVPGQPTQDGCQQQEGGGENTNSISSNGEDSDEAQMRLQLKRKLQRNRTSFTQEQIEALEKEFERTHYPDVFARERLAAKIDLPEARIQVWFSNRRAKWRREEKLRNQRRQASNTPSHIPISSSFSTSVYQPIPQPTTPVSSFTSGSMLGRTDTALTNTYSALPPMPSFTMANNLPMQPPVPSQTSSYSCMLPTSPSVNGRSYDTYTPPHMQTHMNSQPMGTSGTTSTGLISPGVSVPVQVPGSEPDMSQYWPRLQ
# Outline: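 Transient MRTU transfection of HepG2 → compound exposure 24 h → TriZol RNA, oligo(dT) RT → PCR, 6-FAM primer extension, HpaI cut → capillary electrophoresis; activity fitted both directions against DMSO.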
# [20] = ATG_TA_CIS: Attagene CIS-FACTORIAL HepG2 Assay for human TA Basal Promoter (AID 2282964); settings: HepG2 Attagene CIS-factorial TA basal promoter reporter; actives raise or lower the signal
# Outline: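 Cis-factorial format in HepG2: reporters report endogenous factors, not chimeric Gal4 fusions. After 24 h treatment, reporter transcripts were measured by RT-PCR-capillary electrophoresis fluorescence, analysed bidirectionally versus DMSO.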
compound,measurement,setting,value
CCCCCCCCCCCC(=O)Cl,outcome,[1],inactive
same,outcome,[2],inactive
same,outcome,[3],inactive
same,outcome,[4],inactive
same,outcome,[5],inactive
same,outcome,[6],inactive
same,outcome,[7],inactive
same,outcome,[8],inactive
same,outcome,[9],inactive
same,outcome,[10],inactive
same,outcome,[11],inactive
same,outcome,[12],inactive
same,AC50,[13],49.9 µM (active)
same,outcome,[14],inactive
same,outcome,[15],inactive
same,outcome,[16],inactive
same,AC50,[17],41.2 µM (active)
same,outcome,[18],inactive
CC(O)C#CC(C)O (stereo not drawn),AC50,[1],142 µM (active)
same,AC50,[2],67.7 µM (active)
same,outcome,[3],inactive
same,AC50,[4],99.5 µM (active)
same,outcome,[5],inactive
same,outcome,[6],inactive
same,outcome,[7],inactive
same,AC50,[8],70.5 µM (active)
same,AC50,[9],78.2 µM (active)
same,AC50,[10],57.2 µM (active)
same,outcome,[11],inactive
same,AC50,[19],81.3 µM (active)
same,AC50,[12],148 µM (active)
same,outcome,[13],inactive
same,outcome,[14],inactive
same,AC50,[15],77.1 µM (active)
same,AC50,[16],73.1 µM (active)
same,outcome,[17],inactive
same,outcome,[18],inactive
same,outcome,[20],inactive
Cc1cc(C)c(O)c(C(C)(C)C)c1,outcome,[1],inactive
same,outcome,[2],inactive
same,outcome,[3],inactive
same,outcome,[4],inactive
same,outcome,[5],inactive
same,outcome,[6],inactive
same,outcome,[7],inactive
same,outcome,[8],inactive
same,outcome,[9],inactive
same,outcome,[10],inactive
same,outcome,[11],inactive
same,outcome,[19],inactive
same,AC50,[12],27.1 µM (active)
same,outcome,[13],inactive
same,outcome,[14],inactive
same,outcome,[15],inactive
same,outcome,[16],inactive
same,outcome,[17],inactive
same,outcome,[18],inactive
same,outcome,[20],inactive
CCc1cc(Cc2cc(CC)c(N)c(CC)c2)cc(CC)c1N,AC50,[1],60.5 µM (active)
same,outcome,[2],inactive
same,outcome,[3],inactive
same,outcome,[4],inactive
same,outcome,[5],inactive
same,outcome,[6],inactive
same,outcome,[7],inactive
same,AC50,[8],56.6 µM (active)
same,AC50,[9],60 µM (active)
same,AC50,[10],26.1 µM (active)
same,outcome,[11],inactive
same,AC50,[19],33.4 µM (active)
same,AC50,[12],1.1 µM (active)
same,outcome,[13],inactive
same,outcome,[14],inactive
same,AC50,[15],29.3 µM (active)
same,outcome,[16],inactive
same,AC50,[17],3.95 µM (active)
same,outcome,[18],inactive
same,outcome,[20],inactive
